Rows were chosen to be rich in hits. Some 4.1% of all compounds tested hit in one or more screens of this group.
EBV LMP1 NFkB: EBV LMP1-driven NF-kappaB luciferase reporter inhibitors, primary screen, cell-based, luminescence, single point; LMP1-induced NF-kappaB luciferase reporter cells; inhibition, % at 12.5 µM; actives 0.69% (n = 350,000); AID 504558, 2011; in the data active = inhibition above about 41%;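 also: 0% = neutral control wells and 100% = reference inhibitor control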
TWEAK Fn14 block: inhibitors of TWEAK-Fn14 signaling, primary screen, luciferase reporter cells, uHTS. TWEAK-stimulated Fn14 reporter cells, luciferase luminescence, 8 h. inhibition, % at 10 µM. actives 2% (n = 360,000). AID 1159606, 2016; in the data active = inhibition above about 50%
TROY signal inh: inhibitors of TROY-driven NF-kB signaling, primary screen, Q293 LMP1-TROYcd cells, NF-kB luciferase, uHTS; actives 0.98% (n = 360,000); AID 1347056, 2019; inhibition, % at 10 µM; Q293 LMP1-TROYcd NF-kB luciferase reporter, 4 h;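 active = compounds whose plate-normalised and pattern-corrected inhibition of the luciferase reporter signal at the single screening dose is 50% or more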
MITF TRPM1 inh: inhibitors of MITF-dependent TRPM1 promoter reporter, primary screen, cell-based, SK-MEL-5, single point, luciferase; SK-MEL-5 TRPM1 promoter luciferase, 24 h; inhibition, % at 12.5 µM; actives 0.83% (n = 330,000);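 active = mean inhibition across replicates of 60% or more, whatever share of single replicates reaches that level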
Shn3 inh set2: reduction of Shn3 3'UTR firefly luciferase signal, primary screen, Schnurri-3 inhibitor project, cell-based, Clone20 osteoblasts, set 2; inhibition, % at 12.5 µM; Clone20 osteoblast Shn3 3'UTR firefly luciferase, 24 h; AID 588674, 2011; actives 0.52% (n = 360,000);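 active = mean inhibition of at least 75% with every replicate also reaching 75%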;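 also: 0% = median of neutral control wells and 100% = pilot-screen positive control compound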
Peg3 promoter: Peg3 promoter-driven luciferase inhibitors, primary screen, cell-based, HeLa, luciferase luminescence; HeLa PEG-Prom luciferase reporter, overnight; inhibition, % at 20 µM; actives 1.7% (n = 360,000); AID 588405, 2011;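 active = inhibition of at least 50% at 20 µM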
Starred values were filed as active, the others as inactive; x = no result shown.

SMILES	EBV LMP1 NFkB	TWEAK Fn14 block	TROY signal inh	MITF TRPM1 inh	Shn3 inh set2	Peg3 promoter
Cc1cc[n+](-c2[nH]c(=O)sc2/C=N/N=C(\[O-])c2ccncc2)cc1	70.5*	-6.5	-8.0	8.6	-5.9	-0.9
O=C(NC1CCCCCC1)c1cc2ccccc2oc1=O	-28.0	53.9*	5.4	-71.1	-8.0	-280.8
CN1CCN(CC(=O)NC(=O)NC2CCCCC2)CC1	0.9	3.9	-11.7	-1.0	-17.3	5.4
CCN(CC)S(=O)(=O)c1cccc(C(=O)NCCc2ccccc2)c1	-24.1	6.6	-11.0	-42.9	-20.1	-221.5
CCCCOc1ccc(Br)cc1/C(C)=N/NC1=NCCN1	28.4	50.6*	31.1	81.7*	88.1*	41.2
O=C(Nc1nnc(SCc2ccc(F)cc2)s1)c1cccnc1Cl	1.8	6.7	-24.9	-5.1	7.4	-13.1
O=C(NCc1cn2ccsc2n1)c1cccc(C(F)(F)F)c1	5.0	-2.7	12.7	17.0	8.6	4.4
C(=C\CSc1nnnn1-c1ccccc1)/CSc1nnnn1-c1ccccc1	-6.9	10.4	-3.1	8.4	18.0	26.2
CCCc1nc(SCC(=O)N2c3ccccc3CC2C)c2c(C)c(C)sc2n1 (configuration not stated)	24.8	-26.1	-0.9	7.1	28.5	13.4
CCNC(=S)N/N=C/c1cn(Cc2ccc(F)cc2)c2ccccc12	-2.7	-0.8	11.7	-13.1	39.7	10.9
COc1cc2c(c3oc(-c4ccccc4)cc(=O)c13)C=CC(C)(C)O2	10.0	64.1*	18.7	-5.7	82.8	34.1
O=C(CCl)N(C/C=C/c1ccccc1)c1ccc2c(c1)OCCO2	-10.1	60.4*	22.7	3.9	-8.8	-58.9
O=C(CN(Cc1ccccc1)C(=O)CNS(=O)(=O)c1ccc(F)cc1)NCC1CCCO1 (configuration not stated)	-10.1	23.1	-5.0	-3.9	-21.7	9.2
COc1ccccc1C(CCNCc1ccc(N(C)C)cc1)c1ccc(OC(C)C)cc1 (configuration not stated)	-23.8	-13.6	7.1	76.7*	93.0*	106.9*
Cc1cc(=O)n(C)c2ccccc12	-4.2	2.4	12.1	-1.2	-8.4	2.5
COc1ccc(CNCCC(c2ccc(OC(C)C)cc2)c2ccccc2OC)cc1 (configuration not stated)	16.3	2.5	-8.6	44.1	96.5*	113.1*
COC(=O)c1ccc(CNC(=O)c2ccc3c(c2)OCCO3)cc1	-13.3	78.9*	-34.6	-10.1	-27.5	-90.9
CC(Sc1n[nH]c(N)n1)C(=O)C12CC3CC(CC(C3)C1)C2 (configuration not stated)	4.4	-9.6	6.9	-0.8	-2.2	-11.1
CSc1nc2c(cnn2-c2ccc(C)c(C)c2)c(=O)[nH]1	6.0	-29.6	0.2	28.7	-7.0	59.0*
O=C(COc1ccc(Br)cc1)NNC(=O)Cc1ccc(S(=O)(=O)N2CCOCC2)s1	-8.9	11.7	6.2	-1.3	-7.5	-5.7
Cn1c(=O)c2c(ncn2CC(=O)O)n(C)c1=O	x	-20.0	-11.5	x	-0.6	-3.3
Cc1cc(C)n2c(=O)c3ccc(Cl)cc3nc2c1C#N	-4.6	-20.3	-21.2	9.7	-4.1	7.9
Cc1cc(C(=O)N/N=C/c2ccc([N+](=O)[O-])o2)c(C)o1	-10.8	8.6	22.0	82.9*	6.0	-10.6
CCc1cc[n+](C2=C([O-])c3ccccc3C(=O)/C2=N\S(=O)(=O)c2cccs2)cc1	2.5	15.8	24.2	96.6*	58.9	-20.3
Cn1c2c(c(=O)n(C)c1=O)C(C(F)(F)F)(C(F)(F)F)N=C(c1ccc(Cl)cc1)N2	7.5	62.1*	57.1*	71.9*	80.8*	47.7
SMILES	EBV LMP1 NFkB	TWEAK Fn14 block	TROY signal inh	MITF TRPM1 inh	Shn3 inh set2	Peg3 promoter
CCCc1cnc(Nc2nc(C(N)Cc3ccc(OC)cc3)cs2)nc1 (configuration not stated)	x	-20.9	-3.3	x	11.8	99.7*
c1ccc(CCNc2ncnc3ccccc23)cc1	-5.8	67.9*	24.8	-24.5	56.6	-268.4
CN1CCCN(Cc2ccccc2Br)CC1	-12.9	1.8	1.0	19.1	-3.9	7.0
COc1ccc(C2=Nn3c(nnc3-c3ccccc3Cl)SC2)cc1OC1CCCC1	4.8	7.9	52.7*	11.8	-3.6	19.8
Cc1ccc(S(=O)(=O)N2CCN(C(=O)CNC(=O)c3ccc(Cl)cc3)CC2)cc1	-6.1	5.2	8.8	2.1	16.9	12.6
CC1CCCN(C(=O)c2ccc(OC3CCN(CCc4ccccc4)CC3)cc2)C1 (configuration not stated)	3.9	-16.3	-6.3	-3.1	-0.3	8.4
Nc1cccnc1S(=O)(=O)c1cccc(C(F)(F)F)c1	-2.4	-16.9	20.4	0.3	6.7	12.4
COC(=O)c1cccc(NC(=O)CN2C(=O)c3ccccc3C2=O)c1	0.1	9.9	26.6	6.5	-8.1	4.5
CCc1ccc(NC(=O)COC(=O)c2nc3nc(C)cc(C)n3n2)cc1	-0.4	2.7	-9.0	-2.8	2.9	1.0
CSc1nnc(NC(=O)c2ccco2)s1	-3.6	7.2	-45.0	-17.1	-46.9	-27.6
O=C(COC(=O)c1ccc(O)cc1)NCCC1=CCCCC1	0.1	0.2	9.6	6.0	-21.4	0.1
Cc1ccc(NC(=O)CCC(=O)N/N=C/c2ccc([N+](=O)[O-])o2)cc1C	-4.3	-11.9	5.3	79.1*	x	-6.1
Cc1ccc(S(=O)(=O)N2CCN(c3cc4c(cc3[N+](=O)[O-])n(C)c(=O)n4C)CC2)cc1	3.9	34.9	50.6*	11.8	47.4	38.9
COc1ccc(NC(=O)CSc2ccc3ccccc3c2)cc1S(=O)(=O)N1CCCCC1	10.2	58.5*	19.1	12.3	15.2	-13.2
COc1ccc(C2=NN(C(=O)CCCC(=O)O)C(c3cn(-c4ccccc4)nc3-c3ccccc3)C2)cc1 (configuration not stated)	-0.1	8.9	0.8	12.3	3.3	26.4
CC(=O)Nc1nc2c(ccc3ccccc32)s1	-16.2	-20.9	-21.3	-6.5	-45.1	-51.2
O=C1C(=O)c2ccccc2C([O-])=C1[n+]1ccccc1	-19.2	-3.5	-0.8	14.1	12.5	8.1
CCOC(=O)c1ccc(-c2ccc(/C=C(\C#N)C(=O)NCc3cccs3)o2)cc1	-9.3	-120.9	-4.1	45.4	15.5	71.5*
CCn1cc(/C=C(\NC(=O)c2ccccc2F)C(=O)NCCCn2ccnc2)c2ccccc21	-4.5	2.4	-10.7	4.3	7.9	16.1
CS(=O)(=O)c1nc([N+](=O)[O-])nn1CCCc1ccccc1	-2.0	87.3*	22.2	-0.7	-10.4	59.5*
